Assay results from PubChem BioAssay (NCATS).
Several values for one entry are separate records, joined by “and”; a condition that tells them apart may be missing. Equal entries are not always repeated. Records with an inconclusive call do not appear. Activity calls are given as the source filed them. Unless noted, the call rests on the fitted dose curve; in most records, active means well fitted curve in the direction sought with a large enough effect; inconclusive means small, poorly fitted or top-dose-only effect, or another doubt; inactive means no such curve, though single readings can be large; an effect the other way counts as inactive or inconclusive.

Experiments:
[1] = molecular target: DNA repair nuclease/redox regulator APEX1 (Homo sapiens) (UniProt P27695); assay: qHTS Validation Assay for Inhibitors of the Human Apurinic/apyrimidinic Endonuclease 1 (APE1) (AID 1705; further: potency means the concentration at half of the fitted maximal effect;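 on activity change, negative = inhibition: TAMRA fluorescence gain over two minutes as APE1 cuts a quenched THF abasic duplex; on the % scale 0 is the no-effect control and ±100 the full control effect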)
Sequence of DNA repair nuclease/redox regulator APEX1 (Homo sapiens) (P27695 whole entry, looked up): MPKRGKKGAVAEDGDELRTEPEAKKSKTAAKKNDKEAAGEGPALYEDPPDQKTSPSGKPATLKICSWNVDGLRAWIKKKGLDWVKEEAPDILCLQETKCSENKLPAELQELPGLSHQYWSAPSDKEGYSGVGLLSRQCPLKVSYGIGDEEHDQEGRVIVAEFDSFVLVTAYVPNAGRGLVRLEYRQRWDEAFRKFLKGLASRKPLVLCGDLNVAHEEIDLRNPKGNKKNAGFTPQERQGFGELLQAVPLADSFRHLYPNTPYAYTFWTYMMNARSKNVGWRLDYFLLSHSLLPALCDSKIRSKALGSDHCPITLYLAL
Summary of the method: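 Read-out: TAMRA fluorescence (525 nm ex, 598 nm em) from cleavage of a quenched THF abasic-site duplex, 50 nM final; activity taken as intensity change between third and first of three reads 60 s apart.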

[2] = Counterscreen for APE1 Inhibitors: Fluorescent Dye Displacement Validation Assay (AID 1707);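 further: plate controls were ThO with dsDNA and no compound for no effect and ThO without dsDNA for full effect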
Summary of the method: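 Thiazole Orange displacement from dsDNA: 250 nM ThO with 50 nM TAMRA-labelled abasic-site (tetrahydrofuran) duplex in 50 mM Tris-HCl pH7.5, 50mM NaCl, 2 mM MgCl2, 0.01% Tween-20. Loss of endpoint fluorescence (ex 480 nm, em 540 nm) flags DNA binders.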

[3] = molecular target: Endonuclease 4 (Escherichia coli (strain K12)) (UniProt P0A6C1); assay: Counterscreen for APE1 Inhibitors: qHTS Validation Assay for Inhibitors of Endonuclease IV (AID 1708); further: on the % scale 0 is the no-effect control and ±100 the full control effect
Summary of the method: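 Concentration-response counterscreen run identically to the APE1 assay: 15 min room-temperature preincubation of 2 nM enzyme with compound, reaction started with 50 nM quenched abasic DNA, progress taken from kinetic fluorescence.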

[4] = qHTS for differential inhibitors of proliferation of Plasmodium falciparum line 7G8 (AID 1815);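 further: parasite growth measured after three days of incubation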; further: potency means the concentration at half of the fitted maximal effect;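 on activity change, negative = inhibition: plate controls were vehicle wells for no effect and reference inhibitor wells for full effect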
[5] = qHTS for differential inhibitors of proliferation of Plasmodium falciparum line GB4 (AID 1816); conditions: Potency: Plasmodium falciparum GB4 proliferation inhibition;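 further: parasite growth measured after 72 h incubation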; further: potency means the concentration at half of the fitted maximal effect;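 on activity change, negative = inhibition: 0% = vehicle DMSO and -100% = reference inhibitor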
[6] = qHTS for differential inhibitors of proliferation of Plasmodium falciparum line 3D7 (AID 1876); further: potency means the concentration at half of the fitted maximal effect
[7] = qHTS for differential inhibitors of proliferation of Plasmodium falciparum line D10 (AID 1877);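 further: parasites grown with compound for 72 h before DNA staining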; further: potency means the concentration at half of the fitted maximal effect;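 on activity change, negative = inhibition: plate controls were vehicle wells for no effect and reference inhibitor wells for full effect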
[8] = qHTS for differential inhibitors of proliferation of Plasmodium falciparum line Dd2 (AID 1882); conditions: Potency: Plasmodium falciparum Dd2 proliferation inhibition; further: nearly all actives have a fitted effect of over 65% in size; further: potency means the concentration at half of the fitted maximal effect;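 on activity change, negative = inhibition: plate controls were DMSO vehicle for no effect and 0.29 µM artemisinin for full effect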
Summary of the method: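 Dd2-infected erythrocytes (0.3% parasitemia, 2.5% hematocrit final) incubated with compound 72 h at 37 C, 5% CO2; lysed with saponin/Triton buffer containing SYBR Green I, incubated overnight in the dark, then read by fluorescence (485/535 nm). Normalized to 0.29 uM artemisinin and DMSO.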

[9] = qHTS for differential inhibitors of proliferation of Plasmodium falciparum line W2 (AID 1883); conditions: Potency: Plasmodium falciparum W2 proliferation inhibition;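 further: parasites grown with compound for 72 h before lysis and staining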; further: potency means the concentration at half of the fitted maximal effect;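 on activity change, negative = inhibition: 0% = vehicle wells and -100% = control inhibitor wells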
[10] = qHTS for differential inhibitors of proliferation of Plasmodium falciparum line HB3 (AID 1886); conditions: Potency: Plasmodium falciparum HB3 proliferation inhibition;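 further: parasites grown with compound for 72 h before SYBR Green readout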; further: potency means the concentration at half of the fitted maximal effect;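 on activity change, negative = inhibition: plate controls were vehicle for no effect and reference inhibitor for full effect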
[11] = Cell Viability - LYMP2-022 (AID 987);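 further: 0% = DMSO alone and full effect = tetraoctylammonium bromide at 92 µM; nearly all actives have a fitted effect of over 55% in size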
Summary of the method: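 qHTS: human lymphoblastoid cells 2500/well; 5 hr 37 C; cpd added; 24 hr 37 C; CellTiter-Glo, 30 min RT; luminescence. AC50 via Hill fit; tetraoctylammonium bromide positive ctrl.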

[12] = Cell Viability - LYMP2-024 (AID 988);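 further: plate controls were DMSO only for no effect and 92 µM tetraoctylammonium bromide for full effect; nearly all actives have a fitted effect of over 60% in size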
Summary of the method: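 Steps: seed 2500 cells/well, 5 hr 37 C; add compound, 24 hr 37 C; add CellTiter-Glo, 30 min room temperature; read luminescence. AC50 derived by Hill modelling of concentration-dependent ATP loss.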

[13] = Cell Viability - LYMP2-026 (AID 989);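 further: cells exposed to compound for 24 h at 37 °C; on the % scale 0 is the no-effect control and ±100 the full control effect; nearly all actives have a fitted effect of over 50% in size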
Summary of the method: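 Luminescent ATP signal (CellTiter-Glo, 30 min room temperature) measures viable lymphoblastoid cells after 24 hr compound treatment at 37 C. Decreased ATP reflects acute toxicity; AC50 values come from Hill-equation modeling.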

[14] = molecular target: Alpha-galactosidase A (Homo sapiens) (UniProt P06280); assay: Counterscreen for Glucocerebrosidase Inhibitors: qHTS Assay for Human alpha-Galactosidase at pH 4.5 (AID 992); further: 0% is about no effect
Sequence of Alpha-galactosidase A (Homo sapiens) (P06280 whole entry, looked up): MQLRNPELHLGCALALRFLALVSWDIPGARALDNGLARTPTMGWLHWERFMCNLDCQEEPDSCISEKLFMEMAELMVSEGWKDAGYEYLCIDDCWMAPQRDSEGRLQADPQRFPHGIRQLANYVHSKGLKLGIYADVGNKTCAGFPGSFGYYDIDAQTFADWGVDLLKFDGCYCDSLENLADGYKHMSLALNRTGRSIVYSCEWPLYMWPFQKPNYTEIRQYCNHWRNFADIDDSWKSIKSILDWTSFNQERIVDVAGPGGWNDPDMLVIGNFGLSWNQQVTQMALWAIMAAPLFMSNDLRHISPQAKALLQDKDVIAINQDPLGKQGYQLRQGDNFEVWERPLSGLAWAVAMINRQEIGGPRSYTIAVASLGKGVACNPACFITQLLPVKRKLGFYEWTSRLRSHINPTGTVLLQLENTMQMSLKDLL
Summary of the method: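 Enzyme at 2 nM final was combined with compound (0.7 nM to 77 uM) and 80 uM 4-methylumbelliferyl alpha-D-galactopyranoside in 50 mM citric acid, 0.005% Tween-20, pH 4.5. After 20 min at room temperature, fluorescence was read (Ex 365/Em 440 nm); AC50 came from Hill fits.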

[15] = Cell Viability - LYMP1-002 - Assay at 24 hr (AID 993); further: on the % scale 0 is the no-effect control and ±100 the full control effect
Summary of the method: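 Cells plated 2500/well, 5 hr 37 C; compounds added, 24 hr 37 C; CellTiter-Glo added, 30 min RT; luminescence read. Tetraoctylammonium bromide positive control. Hill-equation AC50.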

[16] = Cell Viability - LYMP1-002 - Assay at 40 hr (AID 994);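 further: 0% = DMSO only and full inhibition = 92 µM tetraoctylammonium bromide; nearly all actives have a fitted effect of over 60% in size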
Summary of the method: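 Luminescent ATP signal served as the viability readout, with decreases taken as toxicity. Cells were treated with compounds across a concentration range for 40 hours at 37 C, and AC50 values came from standard Hill modeling.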

[17] = molecular target: alpha-glucosidase (Oryza sativa, rice) (UniProt Q653V4); assay: Counterscreen for Glucocerebrosidase Inhibitors: qHTS Assay for Rice alpha-Glucosidase at pH 5.0 (AID 997);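 further: 0% = full activity with enzyme and -100% = basal without enzyme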
Summary of the method: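 Rice alpha-glucosidase (4 nM final) with 400 uM 4-methylumbelliferyl-alpha-D-glucopyranoside in citrate buffer pH 5.0, 20 min at room temperature, stopped at pH 10; fluorescence 365/440 nm, compounds 0.7 nM–77 uM, AC50 from Hill fits.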

[18] = qHTS Assay for Lipid Storage Modulators (AID 1519; calls by dose curve; on activity change, negative = inhibition: on the % scale 0 is the no-effect control and ±100 the full control effect); conditions: Drosophila S3 cells, BODIPY lipid droplet/cell ratio, laser cytometry, cells loaded with oleic acid
Summary of the method: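 Cells seeded at 5,000 per well were treated with compounds over a concentration series and loaded with oleic acid (400 uM, as added). Lipid droplet fluorescence (488 nm excitation, 500-530 nm channel) was read by laser-scanning cytometry and normalized to 20 uM Triacsin C.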

[19] = measured here: cell count channel max response
[20] = measured here: lipid channel max response

COc1cc2nc(N3CCN(C(=O)C4COc5ccccc5O4)CC3)nc(N)c2cc1OC (stereo unspecified)
active: Potency [4] 2.24 µM | Potency [5] 3.16 µM | Potency [6] 2.82 µM | Potency [7] 2.51 µM | Potency [8] 11.2 µM | Potency [9] 1.12 µM | Potency [10] 2.82 µM
inactive: Potency [1] | Potency [2] | Potency [3]

Cn1c(=O)c2[nH]cnc2n(C)c1=O
inactive: outcome [11] | outcome [12] | outcome [13] | outcome [14] | outcome [15] | Potency [16] | outcome [17] | Potency [1] | Potency [3] | Potency [4] | Potency [5] | Potency [6] | Potency [7] | Potency [8] | Potency [9] | Potency [10]

CCCCc1oc2ccccc2c1C(=O)c1cc(I)c(OCCN(CC)CC)c(I)c1
1.02%: max response [18, 20]
0.489%: max response [18, 19]
active: Potency [4] 2.82 µM | Potency [5] 2.51 µM | Potency [6] 2.82 µM | Potency [7] 7.08 µM | Potency [9] 2.24 µM | Potency [10] 3.98 µM
inactive: outcome [14] | outcome [17] | activity change, negative = inhibition ([18]; at 57.5 µM (top of the series)) -1.96% | Potency [1] | Potency [2]

Cc1ccc(-c2cc(C(F)(F)F)nn2-c2ccc(S(N)(=O)=O)cc2)cc1
18.8%: max response [18, 19]
inactive: outcome [11] | outcome [12] | outcome [13] | outcome [15] | Potency [16] | activity change, negative = inhibition ([18]; at 57.5 µM (top of the series)) 7.63%
30%: max response [18, 20]

CC(C)C(=O)Nc1ccc([N+](=O)[O-])c(C(F)(F)F)c1
inactive: outcome [11] | outcome [12] | outcome [13] | outcome [14] | outcome [15] | Potency [16] | outcome [17] | Potency [1] | Potency [2]

Cc1cn([C@H]2C=C[C@@H](CO)O2)c(=O)[nH]c1=O
inactive: outcome [11] | outcome [12] | outcome [13] | outcome [14] | outcome [15] | Potency [16] | outcome [17] | activity change, negative = inhibition ([18]; at 57.5 µM (top of the series)) 1.52% | Potency [1] | Potency [2] | Potency [4] | Potency [5] | Potency [6] | Potency [7] | Potency [8] | Potency [9] | Potency [10]
-10.8%: max response [18, 19]
-8.91%: max response [18, 20]

CCCNCC(O)COc1ccccc1C(=O)CCc1ccccc1 (stereo unspecified)
active: Potency [5] 0.355 µM | Potency [6] 0.891 µM | Potency [7] 2.24 µM | Potency [9] 0.316 µM | Potency [10] 1 µM
inactive: activity change, negative = inhibition ([18]; at 57.5 µM (top of the series)) 6.61% and -1.46% | Potency [1] | Potency [2]
14% and 22.1%: max response [18, 20]
8.1% and 22.1%: max response [18, 19]

CN(Cc1cnc2nc(N)nc(N)c2n1)c1ccc(C(=O)N[C@@H](CCC(=O)O)C(=O)O)cc1
-11.7%: max response [18, 19]
inactive: outcome [14] | outcome [17] | activity change, negative = inhibition ([18]; at 57.5 µM (top of the series)) 0.2% | Potency [3]
-9.12%: max response [18, 20]
active: Potency [1] 20 µM | Potency [4] 0.126 µM | Potency [5] 0.0398 µM | Potency [6] 0.0708 µM | Potency [7] 0.0398 µM | Potency [9] 0.0398 µM | Potency [10] 0.0708 µM

Cn1ccc2cc3c(cc21)CCN3C(=O)Nc1cccnc1
inactive: outcome [14] | outcome [17] | Potency [1] | Potency [2] | Potency [3]
active: Potency [4] 10 µM | Potency [5] 11.2 µM | Potency [9] 10 µM | Potency [10] 12.6 µM

COc1ccc2[nH]cc(CCNC(C)=O)c2c1
inactive: outcome [11] | outcome [12] | outcome [13] | outcome [14] | outcome [15] | Potency [16] | outcome [17] | activity change, negative = inhibition ([18]; at 25.7 µM (top of the series)) 1.02% | activity change, negative = inhibition ([18]; at 57.5 µM (top of the series)) 11.3% and -5.62% and 7.48% | Potency [1] | Potency [2] | Potency [3] | Potency [4] | Potency [5] | Potency [6] | Potency [7] | Potency [8] | Potency [9] | Potency [10]
